# ELG1 repair inh = inhibitors of ELG1-dependent DNA repair in HEK293T cells; HEK293T ELG1-luciferase reporter, luminescence, 16 h; DNA damage induced by 5-fluorouridine; Potency, µM (top dose mostly 46.1 µM), for inactives: top-dose activity change, negative = inhibition, hits mostly inhibitors; 330,000 compounds, 2.3% hits; AID 504467; also: % is scaled to controls: 0 for no effect and ±100 for the full control effect; nearly all actives have a fitted effect of over 55% in size
#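 DMSO vehicle served as the neutral condition. Each well held 2,000 cells given 5-fluorouridine plus compound; after 16 hr at 37 °C/5% CO2, ONE-Glo was added and luciferase measured 30 min later.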
# FLuc modulator = firefly luciferase modulation, counter-screen for miR-21 project. 360,000 compounds, 6.9% hits. purified FLuc, Km substrates, luminescence inhibition. Potency, µM (titrated, usually from 57.5 µM), inactives show at the highest dose activity change, negative = inhibition, usual class: inhibitors;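 also: plate controls were vehicle for no effect and reference inhibitor for full effect; nearly all actives have a fitted effect of over 55% in size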
# Target sequence (P08659 whole entry, looked up): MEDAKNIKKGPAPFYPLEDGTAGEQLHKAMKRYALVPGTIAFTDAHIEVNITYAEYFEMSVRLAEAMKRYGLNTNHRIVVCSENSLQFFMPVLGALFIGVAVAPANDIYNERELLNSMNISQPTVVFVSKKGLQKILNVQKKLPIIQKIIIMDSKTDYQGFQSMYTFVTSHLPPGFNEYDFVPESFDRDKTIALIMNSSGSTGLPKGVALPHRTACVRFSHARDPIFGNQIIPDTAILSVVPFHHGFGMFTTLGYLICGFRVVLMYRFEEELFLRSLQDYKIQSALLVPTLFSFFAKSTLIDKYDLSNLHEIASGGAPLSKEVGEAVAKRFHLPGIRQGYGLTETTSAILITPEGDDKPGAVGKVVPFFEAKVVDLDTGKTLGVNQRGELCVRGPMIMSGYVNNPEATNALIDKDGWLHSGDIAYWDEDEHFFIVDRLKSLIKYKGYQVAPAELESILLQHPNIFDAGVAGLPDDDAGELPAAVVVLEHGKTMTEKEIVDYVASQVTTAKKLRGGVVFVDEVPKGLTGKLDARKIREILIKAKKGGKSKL
#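 Purified P. pyralis luciferase (10nM final) with 10uM D-luciferin and 10uM ATP (Km levels) in 50mM Tris acetate pH 7.5, 10mM Mg acetate, 0.01% Tween-20, 0.05% BSA; qHTS 6-point titration, ~60 µM downward; luminescence read.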
# Rab9 prom act = activators of Rab9 promoter | Huh7 Rab9 promoter-luciferase reporter, luminescence, 24 h | Potency, µM (highest dose often 9.22 µM), inactives show at the top dose activation, negative = inhibition, most hits filed as activators | 320,000 compounds, 2.8% hits; also: % of control where 0% means no effect; nearly all actives have a fitted effect of over 60% in size
#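 Rab9 promoter-driven luciferase in stably transfected Huh7 cells; 1500 cells/well rested 2 h, exposed to compound in DMSO for 24 h at 37 °C, 5% CO2. Luminescence read 10 min after adding luciferase reagent at ambient temperature.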
# SMN2 splice up = enhancers of SMN2 splice variant expression; AID 1458; Potency, µM (titrated, usually from 46.1 µM), for the others: top-dose activity change, positive = activation, hits mostly activators; 210,000 compounds, 2.8% hits; HEK293 SMN2-luciferase splicing reporter, luminescence, 30-36 h; also: % of control where 0% means no effect; nearly all actives have a fitted effect of over 55% in size
#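 HEK293 cells carry an SMN2 […]–luciferase reporter in which exon 7 inclusion puts luciferase in frame. Cells were plated 10-12 h before compound addition, then incubated 30-36 h at 37C. ONE-Glo luminescence was read; sodium butyrate at 4.5 mM final served as control.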
# NPC1 promoter act = activators of NPC1 promoter | Huh7 NPC1 promoter luciferase reporter, 24 h | 320,000 compounds, 2.4% hits | Potency, µM (series often up to 9.22 µM), without a hit: top-dose activation, actives largely listed as activators | AID 485313; also: % of control where 0% means no effect; nearly all actives have a fitted effect of over 60% in size
#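 Stably transfected Huh7 (NPC1 promoter→luciferase), 1500 cells/well in Opti-MEM + 10% FBS, 2 h settle, then compound 24 h at 37 °C. Luminescence after 10 min with Amplite reagent.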
# ELG1 genotox = inducers of genotoxicity in HEK293T ELG1-luciferase cells | Potency, µM (series often up to 46 µM), inactives show at the top dose activity change, positive = activation, actives largely listed as activators | 330,000 compounds, 1.3% hits | AID 504466 | HEK293T ELG1-luciferase reporter, luminescence, 16 h; also: % of control where 0% means no effect; nearly all actives have a fitted effect of over 60% in size
#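 Step 1: seed 2,000 HEK293T ELG1-luciferase cells per well. Step 2: add compound or DMSO, incubate 16 hr at 37 °C. Step 3: ONE-Glo, 30 min at room temperature, read luminescence.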
# An asterisk follows results filed as active; ? = inconclusive; . = not tested or not shown; [ ] = another dose, or the depositor's remark. This is a sample that favours compounds with a hit; in the whole collection about 9.2% have one here. Calls follow the shape of the dose curve; as a rule, active = well fitted curve in the direction sought with a large enough effect; inconclusive = small, poorly fitted or top-dose-only effect, or another doubt; inactive = no such curve, though single readings can be large; an effect the other way counts as inactive or inconclusive. Potency is read from the fitted curve at half-maximal effect.
SMILES,ELG1 repair inh,FLuc modulator,Rab9 prom act,SMN2 splice up,NPC1 promoter act,ELG1 genotox
CN(CCOC(=O)CN1C(=O)c2ccccc2C1=O)C1=NS(=O)(=O)c2ccccc21,-14%,0%,-2%,9%,-3%,0%
O=C(O)c1cc(Nc2cc(Cl)c3nonc3c2[N+](=O)[O-])ccc1O,11%,-12%,5%,.,-2%,0%
CCCOc1ccc(-c2cn3ccccc3n2)cc1[N+](=O)[O-],?,1.7µM*,2.2µM*,1.6µM*,3.2µM*,?
NC(=S)N/N=C/c1ccccc1O,4%,2%,-6%,.,2%,-5%
NC(=O)COc1ccccc1,-10%,0%,-5%,.,-4%,-3%
O=C1NC(=Nc2ccc(O)cc2)S/C1=C/c1ccco1,10%,-1%,-12%,29%,-19%,-6%
O=C(Nc1ccccc1)Nc1cccc(-c2cn3cccnc3n2)c1,-6%,9.5µM*,?,-1%,10%,-8%
Cc1ccc2nc(-c3cccc(NC(=O)CSc4ccc(Cl)cc4)c3)oc2c1,.,1.7µM*,.,?,.,.
O=C(Nc1cccc(-c2ccc(N3CCOCC3)nn2)c1)c1ccc([N+](=O)[O-])cc1,?,2.4µM*,2.5µM*,.,3.5µM*,?
Nc1cccc(/C=C/c2ccncc2)c1,?,17µM*,25%,.,?,12%
CCOc1ccc(-c2nc(-c3cccs3)c(CC(=O)O)s2)cc1OC,?,3µM*,?,15%,17%,?
CCOC(=O)c1sc2nc(CC(=O)OC)nc(NCc3ccc(F)cc3)c2c1C,?,-1%,-15%,-57%,-16%,-10%
CC(C)Oc1ccc(C(=O)N2CCN(C(=O)c3ccco3)CC2)cc1,13%,2%,1%,.,5%,2%
O=C(N/N=C/c1cccc(OCc2ccccc2)c1)c1cccs1,?,13µM*,28%,-11%,23%,5%
CCCCNC(=S)NC(C)(C)CO,3%,3%,-3%,9%,-2%,0%
Cc1cc2oc(=O)cc(Cn3ccnc3)c2cc1Cl,-5%,-2%,-8%,.,-3%,-2%
CN(CC(=O)Nc1cccc(F)c1)C(=O)c1cc(-c2ccco2)nc2ccccc12,?,?,-5%,.,-5%,-24%
O=C(Cc1ccccc1)NCC(=O)OCc1cccc([N+](=O)[O-])c1,9%,2%,2%,.,-2%,5%
CCN(CC)C(=S)SCC(=O)c1ccccc1,?,12µM*,2.8µM*,13µM*,2.2µM*,?
Cc1cc(-c2ccccc2)nc(N2CCC(C(=O)NCc3ccccc3Cl)CC2)n1,?,-15%,14%,28µM*,22%,?
Cc1ccc(NC(=O)c2ccccc2Cl)c(Cl)c1,?,19µM*,?,-4%,27%,19%
CCCCNC(=O)CN1CCN(c2ncc(NC(=O)c3ccc(Cl)cc3)cc2C(=O)O)CC1,.,-20%,.,.,.,.
COc1ccc(-n2ncc3c(NCC(C)C)ncnc32)cc1,?,1.1µM*,0.35µM*,2µM*,0.4µM*,?
C/C(=N\Nc1ccc(C(=O)O)cc1)c1nc2ccccc2n1C,?,11µM*,1.1µM*,10µM*,0.56µM*,?
O=C(Nc1cnn(Cc2ccc(Cl)cc2)c1)c1ccc([N+](=O)[O-])cc1,21µM*,-1%,-5%,-31%,-3%,-7%
SMILES,ELG1 repair inh,FLuc modulator,Rab9 prom act,SMN2 splice up,NPC1 promoter act,ELG1 genotox
Brc1ccc(CN2CCc3nc(Nc4ccccc4)ncc3C2)s1,.,-17%,.,.,.,.
COc1cc(SC)ccc1C(=O)Nc1c(C)cccc1C,2%,-8%,-2%,-17%,-6%,1%
OCc1nc2ccccc2n1CCCOc1ccc(Br)cc1,.,11µM*,.,-9%,.,.
CC(C)(C)c1ccc(-n2ncc3c2CCCC3NC(=O)c2csnn2)cc1 (stereo not given),4%,-5%,-5%,.,-7%,-4%
COc1ccccc1NC(=O)Nc1ccc(C(=O)N2CCCCC2)cc1,?,3µM*,0.89µM*,.,?,13µM*
CC(=O)NC(=S)Nc1ccc2oc(-c3cc(F)c(F)cc3Cl)nc2c1,?,-19%,0.5µM*,5µM*,?,4.6µM*
CC1CN(C/C(=N\O)C23CC4CC(CC(C4)C2)C3)CC(C)O1 (stereo not given),-2%,2%,8%,.,1%,1%
COc1cccc(C(=O)CN(C(=O)c2ccc(Cl)c(Cl)c2)N2C(=O)C3CCCCC3C2=O)c1 (stereo not given),-12%,2%,-6%,-28%,2%,1%
Cc1ccc(Cl)cc1Nc1nc(-c2sc(NC(=O)c3cccc(Cl)c3)nc2C)cs1,14%,-19%,3%,-2%,-4%,0%
O=C(Nc1cccc(C(=O)N2CCN(c3ccccc3)CC2)c1)c1nsc2ccccc12,.,2.7µM*,.,.,.,.
COc1ccc(C(=O)Nc2ccc3ccccc3c2)cc1,?,0.19µM*,?,.,0.089µM*,0.46µM*
Cn1c(C(=O)N2CCc3ccccc3C2)cc2oc3ccccc3c21,?,11µM*,?,22µM*,27%,?
O=C1NC(=S)S/C1=C/c1ccc(OC(=O)c2ccco2)cc1,?,7.6µM*,?,.,19%,1%
CCOc1ccc(NS(=O)(=O)c2ccc(C(=O)N3CCN(c4ncccn4)CC3)cc2)cc1,7.3µM*,-12%,-4%,-83%,-7%,-12%
CC(C)C(=O)Nc1ccc(C(=O)Nc2nnc(C(C)(C)C)s2)cc1,-2%,-7%,-2%,12%,-3%,1%
C=CCn1c(NCc2ccc3c(c2)OCO3)nc2ccccc21,?,15µM*,24%,-3%,14%,30%

# Compound activity deposited in PubChem BioAssay by National Center for Advancing Translational Sciences (NCATS).
